Luciferase inh: Photinus pyralis luciferase inhibition. purified P. pyralis luciferase, luminescence, biochemical. Potency, µM (series often up to 115 µM), usual class: inhibitors. actives 2.5% (n = 76,000); also: nearly all actives have a fitted effect of over 65% in size
Target sequence (P08659 whole entry, looked up): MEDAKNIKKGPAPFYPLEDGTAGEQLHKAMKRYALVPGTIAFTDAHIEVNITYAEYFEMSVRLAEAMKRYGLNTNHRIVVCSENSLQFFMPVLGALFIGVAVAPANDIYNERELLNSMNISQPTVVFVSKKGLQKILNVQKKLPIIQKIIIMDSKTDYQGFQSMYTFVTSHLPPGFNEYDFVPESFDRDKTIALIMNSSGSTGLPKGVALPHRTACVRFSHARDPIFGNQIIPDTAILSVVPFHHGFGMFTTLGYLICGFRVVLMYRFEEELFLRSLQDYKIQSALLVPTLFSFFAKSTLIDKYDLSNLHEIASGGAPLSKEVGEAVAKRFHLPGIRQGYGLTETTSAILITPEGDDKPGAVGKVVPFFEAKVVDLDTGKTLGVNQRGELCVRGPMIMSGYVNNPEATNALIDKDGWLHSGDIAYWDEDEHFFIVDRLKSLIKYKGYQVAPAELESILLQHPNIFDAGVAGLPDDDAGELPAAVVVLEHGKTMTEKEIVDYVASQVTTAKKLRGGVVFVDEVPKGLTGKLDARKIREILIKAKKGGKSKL
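Luminescence read by CCD imager after adding enzyme (10nM final) to wells holding compound, titrated in qHTS. Substrates 10uM each D-luciferin and ATP; buffer 50mM Tris acetate pH 7.5, 10mM Mg acetate, Tween-20, BSA.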
NIH3T3 tox: cytotoxic compounds in NIH 3T3 cells; Potency, µM (top dose mostly 96.7 µM), for the others: at the highest dose activity change, negative = cytotoxicity, hits mostly inhibitors; NIH 3T3 viability, CellTiter-Glo ATP luminescence, 48-72 h; AID 1345082; actives 4.3% (n = 94,000); also: nearly all actives have a fitted effect of over 55% in size
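ATP-dependent luminescence (CellTiter-Glo) served as the viability signal for NIH 3T3 cells treated with compound for 48 or 72 hr at 37 °C.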
HEK cytotox: kills HEK 293 cells; HEK 293 viability, ATP luminescence (CellTiter-Glo), 48-72 h; Potency, µM (top dose mostly 115 µM), without a hit: at the top dose activity change, negative = cytotoxicity, most hits filed as inhibitors; actives 6.6% (n = 94,000); AID 1345083; also: nearly all actives have a fitted effect of over 60% in size
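Viability of HEK 293 cells, plated at 250 cells/well, was judged by cellular ATP after compound treatment for 48 or 72 hr. Luminescence was imaged 10 min after CellTiter-Glo addition at room temperature.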
NPR1 antag: blocks ANP-stimulated signaling of human Npr1 receptor; AID 1347048; Potency, µM (doses to about 46.3 µM), for the others: top-dose activity change, negative = inhibition, most hits filed as inhibitors; HEK293 hNpr1 GloSensor cGMP, ANP-stimulated luminescence; actives 1.6% (n = 76,000); P16066; calls by dose curve; also: nearly all actives have a fitted effect of over 60% in size
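Compound pre-incubated 30 min at room temperature on GloSensor-loaded HEK293 cells stably carrying hNpr1 and the pGS-40F cGMP biosensor. Stimulation uses hNppA at 0.1 nM final; luminescence is taken at baseline and 20 min post-agonist.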
Active calls of the source: *; i = inactive; ? = inconclusive; · = no result given; [ ] = another dose, or the depositor's remark. Compounds with a hit are over-represented: about 11% of the library has one in this group of screens. Unless noted, calls follow the shape of the dose curve; as a rule, active = well fitted curve in the direction sought with a large enough effect; inconclusive = small, poorly fitted or top-dose-only effect, or another doubt; inactive = no such curve, though single readings can be large; an effect the other way counts as inactive or inconclusive. % is scaled to controls: 0 for no effect and ±100 for the full control effect; potency is read from the fitted curve at half-maximal effect.

SMILES	Luciferase inh	NIH3T3 tox	HEK cytotox	NPR1 antag
CC1Oc2ccc(NC(=O)c3ccccc3Cl)cc2CN(Cc2ccccc2F)C1=O (stereo not drawn)	i	?	?	-11%
COc1ccc(F)cc1-c1ccc(CN2CCCCC2C(=O)NCC(F)F)cc1 (stereo not drawn)	·	?	35µM*	·
CC(c1ccc(F)cc1)N1Cc2cc(NC(=O)Cc3cccs3)ccc2OCC1=O (stereo not drawn)	i	?	40µM*	?
COc1cccc(-c2cccc(C(=O)N3CCN(C(=O)c4ccc(Cl)nc4)CC3)c2)c1	·	-23%	?	·
C#CCNC(=O)C1CCCN(c2ccnc3ccnn23)C1 (stereo not drawn)	·	-11%[138 µM]	-3%[172 µM]	·
CCCn1nccc1C(=O)N1CCCC(CCc2cccc(C(F)(F)F)c2)C1 (stereo not drawn)	i	?	25µM*	?
COc1cccc(-c2cc3c(=O)n(CCNC(=O)c4cc(F)ccc4F)ccn3n2)c1	7.1µM*	?	?	?
Cc1cccc(-c2noc([C@@H]3C[C@@H](O)CN3Cc3ccc(Cl)cc3)n2)c1	63µM*	?	100µM*	-16%[70.6 µM]
O=C(c1ccc(Cl)nc1)N1CCCC(c2nn(-c3ccccn3)c(=O)[nH]2)C1 (stereo not drawn)	·	i	i	·
Cc1nn(-c2ccc(C(C)C)cc2)c(C)c1[C@@H]1C=C[C@@H](NC(=O)NCc2ccccc2)C1	?	25µM*	25µM*	7.1µM*
COc1cc(C(=O)NC2CCCc3c2[nH]c2c(Cl)cccc32)cc(OC)c1OC (stereo not drawn)	i	-13%	?	-13%
FC(F)(F)c1cccc(-c2nccn3c(C4CN(Cc5ccc6cn[nH]c6c5)C4)ncc23)c1	i	40µM*	45µM*	-16%
CCn1ncc(NC(=O)Cn2ncc3cc(-c4cccc(C#N)c4)ccc32)n1	i	?	25µM*	?
COc1ccc(CNC(=O)C2CCN(C(=O)c3ccc(-c4cncnc4)cc3)CC2)cc1	·	-35%	?	·
CN(C)c1cccc(-c2cc3c(cn2)CN(Cc2cccnc2)CCN3)c1	?	?	?	-24%[70.6 µM]
COCCNC(=O)c1ccc(OC2CCN(CCC(C)c3ccc(C)o3)CC2)c(Cl)c1 (stereo not drawn)	i	?	89µM*	1%
O=C(C[C@@H]1CCNC[C@@H]1Cc1cc(-c2ccc(F)cc2)on1)Nc1nccs1	i	100µM*	100µM*	-2%[70.6 µM]
CN1CC(=O)N(C2CCC2)Cc2c(NCc3ccccc3)ncnc21	i	?	?	3%
NC(=O)c1ccc(OC2CCN(C(=O)C3CCC3)CC2)nc1	i	-37%	?	-23%
CSc1ccc(-c2cccc(C(=O)NCC(=O)N3CCN(c4ncccn4)CC3)c2)cc1	·	?	22µM*	·
CCc1nc2c(c(-c3ccc(Cl)cc3)n1)CCN(C(=O)c1ccc(C)cc1)CC2	i	?	?	0%
Cn1cccc1CN1CCC(N2CC(OCC3CC3)C23CCCCC3)CC1 (stereo not drawn)	i	?	?	2%
CC(C)(C)NC(=O)N1CCCC1c1nc(CCOCC2CC2)no1 (stereo not drawn)	·	i	i	·
NC(=O)c1noc(CN2CCOc3c(O)cc(-c4csc5ccccc45)cc3C2)n1	i	?	?	-15%
COc1cccc(N2CCN(c3nc(C(=O)NCc4cccnc4)cs3)CC2)c1	?	?	32µM*	11µM*
SMILES	Luciferase inh	NIH3T3 tox	HEK cytotox	NPR1 antag
O=C(c1ccncc1)N1CCCC(CCc2ccc(F)cc2)C1 (stereo not drawn)	i	?	40µM*	?
O=C(NCCc1ccncc1)c1coc(COc2ccc(F)cc2Cl)n1	i	?	32µM*	-10%
COCCc1nc(-c2cnc(C3CC3)nc2)n(-c2ccc(F)cc2F)n1	i	89µM*	?	1%
COc1ccc(CN2Cc3[nH]cnc3C[C@H]2c2nc(-c3ccc(C(F)(F)F)cc3)no2)cc1	40µM*	?	?	-24%
CNC(=O)Nc1ccc(C)n(CC(=O)N2CCN(c3ccccc3F)CC2)c1=O	i	i	8%	2%
Cc1nn(-c2ccc(C(C)(C)C)cc2)c(C)c1[C@@H]1C=C[C@@H](NC(=O)CCC(=O)O)C1	20µM*	-22%[174 µM]	?	1%[70.6 µM]
O=C(c1ccccc1)N1CCCC(C(=O)N2CCC(N3CCOC3=O)CC2)C1 (stereo not drawn)	·	-11%	0%	·
Cc1c(F)cccc1NC(=O)N1CCCC(c2noc(COc3ccccc3F)n2)C1 (stereo not drawn)	14µM*	?	?	?
O[C@@H]1CCC2CC1[C@@H](O)CN2Cc1ccc(-c2ccccc2)cc1 (stereo partly drawn)	·	?	79µM*	·
Cn1ccc2c(C(=O)NCCc3cnc[nH]3)nc(-c3ccccc3)cc21	?	?	?	-12%[70.6 µM]
Cc1nn(-c2ccc(C(F)(F)F)cc2)c(C)c1[C@@H]1C=C[C@@H](NS(=O)(=O)c2ccccc2)C1	i	40µM*	45µM*	-29%
Cc1noc(C)c1C(=O)N1CC(n2cc(COCc3ccccc3)nn2)C1	·	-22%	-22%	·
Cc1ccc(-c2cc3c(ccn3C(C)C)c(C(=O)NCc3c(C)cc(C)[nH]c3=O)n2)cn1	?	79µM*	?	1%[70.6 µM]
COc1ccc(-c2cc3c(=O)n(CCNC(=O)c4cc(Cl)ccc4F)ccn3n2)cc1	?	-19%	79µM*	-20%
O=C1Nc2ccccc2CC12CCN(Cc1ccc(Cl)cc1)CC2	·	?	89µM*	·
COc1ccc(F)cc1-c1ccc(CN2CCC(N[S+](=O)([O-])c3cccs3)C2)cc1 (stereo not drawn)	·	?	40µM*	·
COc1cccc(C(=O)NC2CCN(c3nccc(Nc4ccccc4Cl)n3)CC2)c1	·	35µM*	?	·
Cc1noc(-c2ccc(OC3CN(C(=O)c4cccc5[nH]ccc45)C3)cc2)n1	35µM*	?	?	?
CN(c1ccccc1)c1cc(=O)c2ccnc(-c3ccnn3C)c2o1	i	35µM*	?	8%[70.6 µM]
C=CCn1cc2c3c(cccc31)[C@H](CC(C)C)N[C@H](C(=O)NC1CCC1)C2	i	?	63µM*	-5%[70.6 µM]
COc1ccc(-c2cc(N3CCC(NC(=O)c4cc(OC)c(OC)c(OC)c4)C3)n[nH]2)cc1 (stereo not drawn)	i	-19%	?	0%
Cc1nn(-c2ccccc2)c2c1C(C1CC1)N(C1CCN(C(=O)NC3CCCC3)C1)C2=O (stereo not drawn)	·	?	45µM*	·
O[C@@H]1C[C@@H](c2nc(-c3ccccc3)no2)N(Cc2ccccc2)C1	i	?	-13%[172 µM]	-6%[70.6 µM]
COc1ccc(-c2cc3c(ccn3C)c(C(=O)NCCc3cnc[nH]3)n2)cn1	i	25µM*	?	3%[70.6 µM]
O=C(Nc1ccccc1)[C@@H]1OCCN(C2CC2)[C@H]1c1ccccc1	·	-13%	-24%	·
O=C(NCc1ccccn1)c1nc2sccn2c1-c1ccncc1	·	-27%	5%	·
COc1ccc(-c2ccc3c(c2)C(=O)N2CC[C@H](NC(=O)CCC(=O)O)[C@H]2C(=O)N3)cc1	?	-9%	2%	3%

Source: PubChem BioAssay (National Center for Advancing Translational Sciences (NCATS))
